# Screen size: about 360,000 compounds; about 1,100 (0.31%) were called active. This excerpt belongs to a sample that is enriched for actives. A number with no mark means an inactive call. Cut-off read from the data, not from the text of the source: active = activity change below about -30%; inactive = the rest.
# Test system: cytosolic chaperonin (CCT/TRiC complex)
# Assay: High-Throughput Screening for Modulators of Cytosolic Chaperonin Activity
# Conditions: purified chaperonin ATPase assay, HTRF ADP detection, 30 min; hits give low values
# Text: The eukaryotic chaperonin named TRiC (for TCP-1 ring complex), also called CCT (for chaperonin containing TCP1), is an essential and conserved chaperone required for the folding and activation of 10-15% of the proteins encoded by the human genome. […] Despite its central role in cellular folding, little is known about TRiC mechanism and mode of substrate binding. Currently, no specific TRiC inhibitors are available. Given the early promise of other chaperone-directed inhibitors as cancer therapeutics (e.g. HSP90 inhibitors), inhibitors of TRiC activity may also selectively target transformed cells and have potential use as therapeutics for cancer.
# To this end, a miniaturized assay was developed to screen against the Molecular Libraries Small Molecule Repository (MLSMR).
# NIH Chemical Genomics Center [NCGC]
# NIH Molecular Libraries Probe Centers Network [MLPCN]
# Assay Submitter (PI): Judith Frydman, Stanford University
# 1.5 uL/well TRiC enzyme suspended in buffer (30 mM TRIS pH7.4, 100 mM KCl, 5 mM MgCl2, 1 mM DTT) was added with BioRAPTR FRD dispenser at 40 nM or 20 nM (based on the enzymatic activity of used batches) final concentration to a white solid bottom medium binding 1536-well plate (Greiner Bio-One, Monroe, NC), and quickly spanned down. 23 nl/well of compound solutions in DMSO were added with a pintool transfer (Kalypsis, San Diego, CA) at a single 76 uM final concentration. Next, 1.5 µl/well ATP was dispensed with BioraptR at 10 uM final concentration after which the plates were incubated at 37 deg C for 30 min. HTRF(R) Transcreener(R) ADP (Cisbio US, Bedford, MA) detection reagents were prepared accordingly to the protocol and dispensed into the plate (1.5 uL/well each), incubated for 30 min at ambient temperature. Then, the plates were read using Envision reader with excitation at 330nm and emission at 615nm (Eu(3)-Cryptate donor signal) and 665nm (d2 acceptor signal). The ratio of […] was calculated for each well.
# % is set by controls: 0 for no effect and ±100 for the full control effect.
row,Structure (SMILES),activity change
1,CC(=O)Cc1ccc(OC(C)C)cc1,-4.19%
2,O=C1NC(=O)C(Cc2ccccc2)C(=O)N1,-0.218%
3,Cc1ccc(Cn2nnnc2CN2CCC(n3nnc4ccccc43)CC2)cc1,-0.0525%
4,CC(C)(C)c1ccc(OC(=O)N2CCCCC2)cc1,-0.84%
5,O=C1NC(=O)C(C/C=C/c2ccccc2)C(=O)N1,-117% (active)
6,Nc1ccc([N+](=O)[O-])cc1,-35.1% (active)
7,CCOC(=O)c1c(C)c(C(=O)N2CCC3(CC2)OCCO3)c(C)n1CC,-3.47%
8,CSC1=NP(=S)(SC)N(C)c2nc3n(c21)CCC3 (stereo not given),-0.177%
9,COCCNC(=O)CN1C2CCC1CC(O)(c1cccnc1)C2 (stereo not given),0.503%
10,COc1ccc(CCn2c(O)c(C=NC3CC3)c(=O)[nH]c2=O)cc1OC,-0.86%

# — PubChem BioAssay AID651819 (National Center for Advancing Translational Sciences (NCATS), 2012)
